Bioassay records deposited in PubChem BioAssay by several laboratories.
ROMK mod: modulators of human ROMK potassium channel; Tet-inducible ROMK, thallium flux fluorescence; actives lie on both sides; B-score at 10 µM; actives 2% (n = 130,000); AID 1918; P48048;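 active = signal ratio slope over the read window, or its plate-corrected B-score, at least 3 SD from the plate mean, either direction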;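 note: B-score of the F/F0 ratio slope over 7 to 12 s after thallium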
Target sequence (P48048 whole entry, looked up): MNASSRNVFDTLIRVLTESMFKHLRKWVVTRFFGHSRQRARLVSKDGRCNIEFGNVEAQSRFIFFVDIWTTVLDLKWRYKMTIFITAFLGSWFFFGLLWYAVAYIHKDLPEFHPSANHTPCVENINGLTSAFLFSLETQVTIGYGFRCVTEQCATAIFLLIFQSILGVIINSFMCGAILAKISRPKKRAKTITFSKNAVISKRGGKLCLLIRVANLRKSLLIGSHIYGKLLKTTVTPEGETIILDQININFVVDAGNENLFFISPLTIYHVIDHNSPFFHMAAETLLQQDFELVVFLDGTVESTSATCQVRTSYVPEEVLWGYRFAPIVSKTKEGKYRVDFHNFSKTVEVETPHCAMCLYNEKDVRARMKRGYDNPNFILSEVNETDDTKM
p97 ATPase inh: inhibitors of human p97 ATPase | actives 0.42% (n = 220,000) | inhibition, % at 8 µM | recombinant p97 ATPase, Kinase-Glo ATP luminescence, 3 h | P55072; in the data active = inhibition above about 15%;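 note: 0% = DMSO vehicle and 100% = wells lacking enzyme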
PTEN del growth: PTEN-deleted cell growth suppression; HCT116 PTEN-null viability, CellTiter-Glo, 60 h; hits give low values; viability, % at 10 µM; actives 1.2% (n = 140,000);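 active = viability at or below a set limit, 4 SD under the median of all tested compounds, cut at about 3.7% in these data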;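 note: PTEN knockout HCT116 line with beta catenin targeted HCT116 as companion control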
HCT116 bCat-KO: beta-catenin-lacking colon tumor cell growth suppression; HCT116 beta-catenin knockout viability, CellTiter-Glo, 60 h; hits give low values; actives 1.5% (n = 140,000); viability, % at 10 µM;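 active = viability at or under a set limit, the compound median less 4 SD, cut at about 6% in these data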;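 note: 0% = Hyamine 1622 control at 20 µM and 100% = untreated cell control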
INS promoter inh: TRM-6 insulin promoter activity inhibition; actives 0.9% (n = 130,000); TRM-6 cells (human fetal islet line), insulin promoter-eGFP reporter, imaging; reporter expression induced with tamoxifen; AID 1273; inhibition, % at 2 µM;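 active = inhibition above the mean plus 3 SD, with well images judged a real hit on visual review, cut at about 60% in these data, passing the limit was not always enough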
L major viab: inhibitors of Leishmania major promastigote growth; Leishmania major promastigotes, resazurin fluorescence viability; inhibition, % at 10 µM; actives 9% (n = 200,000); in the data active = inhibition above about 50%;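 note: promastigotes grown with compound for 44 hours at 28 °C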
Active calls of the source: *; . = not tested or not shown. Shown are actives, neighbours in structure and some others; about 10% of the full set was active somewhere.

SMILES	ROMK mod	p97 ATPase inh	PTEN del growth	HCT116 bCat-KO	INS promoter inh	L major viab
CC1CN(CC(=O)N2CCc3[nH]c4ccccc4c3C2)CC(C)O1 (stereo unspecified)	.	-3	92	87	45	-4
O=C(N/N=C/c1cc([N+](=O)[O-])ccc1O)C12CC3CC(CC(C3)C1)C2	1.1	4	.	.	0	97*
CSc1nc(-c2ccc(Cl)cc2Cl)[nH]c(=O)c1C#N	-1.7	-5	102	97	79*	0
COc1ccc(OCCCC(=O)Nc2cccc([N+](=O)[O-])c2C)cc1	.	2	86	80	.	-4
c1ccc(OCc2noc(CN3CCC(C4CCCCC4)C3)n2)cc1 (stereo unspecified)	-0.68	1	.	.	.	55*
CN(C(=O)Cc1c(C(=O)O)n(C)c2ccccc12)c1ccc(F)cc1	0.57	0	.	.	.	-7
Cc1cc2nc(CCN(Cc3cccnc3)C(=S)Nc3ccc(F)cc3)[nH]c2cc1C	0.83	-1	60	72	.	7
O=C(Cn1c(C(=O)N2CCN(C3CCCCC3)CC2)cc2sccc21)c1ccccc1	.	-3	59	62	.	81*
CCc1ccccc1OCCCCN1CCCC1	1.5	4	90	92	-5	94*
COC(=O)c1cc(C(=O)Nc2ccc(S(N)(=O)=O)cc2)cc([N+](=O)[O-])c1	0.0035	-5	.	.	.	61*
COc1cc(/C(C)=N/NC(=O)CSc2nncn2C)ccc1OCc1ccccc1Cl	0.081	-3	93	92	11	73*
NC(=O)CCN1CCN(CCOC2Cc3cc(Cl)ccc3Sc3ccccc32)CC1 (stereo unspecified)	-1.4	-7	62	66	-31	91*
CC1(C)CC(=O)C2=C(C1)OC(N)=C(C#N)C2c1cc2c(cc1[N+](=O)[O-])OCO2 (stereo unspecified)	-0.46	5	93	93	22	65*
CCCC(=O)NC(c1ccccc1Cl)c1c(O)ccc2ccccc12 (stereo unspecified)	-0.77	-8	49	61	16	100*
CCOC(=O)c1ccc(NC(=O)Cn2c(-c3nonc3N)nc3ccccc32)cc1	-0.17	-2	.	.	-50	-8
CC(C)(C)C(=O)Cn1ncc(Br)c(Br)c1=O	1	5	.	.	.	56*
COc1ccc(S(=O)(=O)N2CN(Cc3ccco3)c3nc4ccccc4nc32)cc1	.	2	90	81	0	9
O=C1C2CC=CCC2C(=O)N1c1ccc(NCCc2cccc(F)c2)c([N+](=O)[O-])c1 (stereo unspecified)	0.21	-5	89	95	12	61*
O=C(NCc1ccc2c3c(cccc13)C(=O)N2)c1cccs1	-0.33	-5	.	.	.	.
Cc1cc(C(=O)NCCN2CCOCC2)ccc1[N+](=O)[O-]	1	1	.	.	-83	5
CSc1nc2nccc(/C=C\c3ccccc3)n2n1	.	0	4	4.5*	30	86*
CCc1ccc(CN(C)C(=O)CCc2nnc(COc3ccccc3)o2)cc1	-0.67	-6	.	.	-43	-7
CCCCN(CCCC)C(=S)N/N=C/c1c(C)[nH]n(-c2ccccc2)c1=O	.	1	11	9	.	96*
Cc1ccc(CN2CCN(Cc3cccc4c3OCO4)CC2CCO)cc1 (stereo unspecified)	-0.98	0	.	.	.	58*
Cc1sc2ncn(CC(=O)NCC3COc4ccccc4O3)c(=O)c2c1S(=O)(=O)N1CCCCC1 (stereo unspecified)	0.94	1	.	.	.	4
SMILES	ROMK mod	p97 ATPase inh	PTEN del growth	HCT116 bCat-KO	INS promoter inh	L major viab
Cc1c(NC(=O)C(C)OC(=O)/C=C/c2ccc3c(c2)OCO3)c(=O)n(-c2ccccc2)n1C (stereo unspecified)	0.66	3	.	.	.	11
Clc1ccc(OCCN2CCCCC2)c(Cl)c1	-0.015	3	91	98	-35	99*
COCCNC(=O)c1cc2sc3ccccc3c2s1	.	-5	90	101	.	-3
COc1ccc(CSc2nncn2C)cc1[N+](=O)[O-]	.	5	96	91	-32	52*
Cc1ccc(-c2c[n+](Cc3ccc(Cl)c(Cl)c3)c3n2CCC3)cc1	.	5	100	94	.	100*
CN1/C(=C\C(=O)c2cccc(S(=O)(=O)N3CCCCC3)c2)C(C)(C)c2ccccc21	-0.98	3	46	43	-9	99*
C/C(=N/OC(=O)c1c(-c2c(Cl)cccc2Cl)noc1C)c1cnccn1	-0.11	-3	.	.	.	7
Cc1nc2c(nnn2Cc2ccccc2)c(=O)[nH]1	-1.5	5	.	.	35	-7
CCOC(=O)C1(CC2CCCCO2)CCN(S(=O)(=O)c2c(C)nn(C)c2C)CC1 (stereo unspecified)	2	4	.	.	.	-4
CCCC(NCC(O)COc1ccc(-c2ccccc2)cc1)c1ccccc1 (stereo unspecified)	-0.11	1	.	.	-117	82*
O=C(NCc1nc2ccccc2[nH]1)C1=C[C@@H](c2ccccc2)C[C@@H](OCc2ccc(CO)cc2)O1	.	-1	.	.	.	85*
COc1ccc(NC(=O)CC2C(=O)N(C)C(=S)N2Cc2cccs2)cc1 (stereo unspecified)	-0.8	4	95	92	-38	54*
Fc1ccc(-c2ccc(/C=N\n3cnnc3)o2)cc1Cl	0.15	-1	97	103	-14	95*
Cc1cc(C)cc(NC(=O)CCn2cnc3cc(C)c(C)cc32)c1	0.0024	-6	.	.	-20	21
Cc1cccc(Oc2ccc(S(=O)(=O)N3CCCCC3)cc2N)c1	0.47	-3	.	.	.	80*
O=[N+]([O-])c1cccc(-c2nc(N3CCOCC3)c3ccccc3n2)c1	-1	3	.	.	.	6
O=C(NC1(C(F)(F)F)N=C2SCCN2C1=O)c1ccccc1 (stereo unspecified)	.	4	87	87	-26	1
Cc1ccc(OCCCCn2ccnc2C)c(C)c1	-0.13	-2	.	.	.	89*
CCOC(=O)c1c(CSc2cccs2)n(C)c2cc(Br)c(O)c(CN(C)C)c12	-2.1	2	.	.	-39	22
CCN(c1ccccc1)S(=O)(=O)c1ccc(C(=O)Oc2ccc(C(C)=O)cc2)cc1	1.4	-3	105	100	-35	50*
O=C(Nc1ccccc1)c1ccsc1	.	-3	99	95	-20	4
C=C1CC(C(=O)N/N=C/c2ccccc2)C1	-0.81	4	105	86	.	-9
CCCn1c(/C=N/Nc2nc3ccccc3[nH]2)nc2ccccc21	-0.99	11	3.0*	3.6*	38	100*
COc1ccc(-c2nc3ccccc3n2Cc2ccccc2)cc1	-0.58	-3	77	76	1	53*
OCCN(CCO)CC(O)COCCC12CC3CC(CC(C3)C1)C2 (stereo unspecified)	-0.029	-1	87	85	34	71*
